Compound activity from PubChem.
GPR151 activ: human GPR151 activation; PathHunter beta-arrestin GPR151 cells, luminescence; activation, % at 11.2 µM; actives 1% (n = 650,000); in the data active = activation above about 4.9%;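 also: 0% = median of compound wells and 100% = cells with positive control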
TEAD-YAP inh: TEAD-YAP interaction inhibition; HEK-TIYL cells, TEAD-Gal4/YAP UAS-luciferase luminescence; actives 1.4% (n = 640,000); inhibition, % at 9.12 µM; in the data active = inhibition above about 32%;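 also: 0% = median of test compound wells and 100% = reference inhibitor wells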
FBW7 activator: human FBW7 E3 ligase activation, primary screen; Q969H0; AlphaScreen FBW7–phospho-cyclin E peptide binding, activator screen; normalized activity (activation), % at 26.1 µM; actives 0.13% (n = 650,000); AID 1259310; in the data active = normalized activity above about 1.9%;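 also: purified mutant Fbw7 with reduced substrate affinity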
MITF inh: blocks human microphthalmia-associated transcription factor; AlphaScreen MITF homodimerization, bead proximity signal; actives 0.91% (n = 650,000); O75030; inhibition, % at 2.6 µM; AID 1259374; in the data active = inhibition above about 50%;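 also: 0% = vehicle wells with protein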
Target sequence (O75030 whole entry, looked up): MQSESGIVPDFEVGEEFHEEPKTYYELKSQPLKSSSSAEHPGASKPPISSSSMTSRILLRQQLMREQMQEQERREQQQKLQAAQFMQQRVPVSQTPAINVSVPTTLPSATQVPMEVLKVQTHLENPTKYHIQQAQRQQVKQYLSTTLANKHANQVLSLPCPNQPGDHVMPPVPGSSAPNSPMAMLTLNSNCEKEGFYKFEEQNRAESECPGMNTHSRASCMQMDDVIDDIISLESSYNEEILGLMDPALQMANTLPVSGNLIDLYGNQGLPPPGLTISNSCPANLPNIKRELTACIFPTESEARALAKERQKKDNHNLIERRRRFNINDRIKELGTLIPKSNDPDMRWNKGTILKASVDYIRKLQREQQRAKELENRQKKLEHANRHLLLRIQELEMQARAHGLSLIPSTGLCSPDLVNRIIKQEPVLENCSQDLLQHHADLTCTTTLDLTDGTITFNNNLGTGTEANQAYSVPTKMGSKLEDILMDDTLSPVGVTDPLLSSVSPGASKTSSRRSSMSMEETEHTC
GPR151 conf act: confirmation of human GPR151 activators; shares compounds with GPR151 activ; GPR151 PathHunter beta-arrestin cells, luminescence, 90 min; % of EA-reagent control over plate median; activation, % at 11.2 µM; 6,700 tested, under 10 active;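 active = mean percent activation across replicates above the confirmation screen cutoff of 4.91%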
GPR119 ag: activates human GPR119 in a GPR151 counter-screen; shares compounds with GPR151 activ; GPR119 PathHunter beta-arrestin cells, luminescence, 90 min; 0 = compound-well median, 100 = enzyme-acceptor control; activation, % at 11.2 µM; actives 0.3% (n = 6,700); AID 1508611;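 active = mean percent activation in the counterscreen above 29.09%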;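 also: counterscreen on off-target GPR119 to flag nonselective hits from the GPR151 activator screen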
An asterisk follows results filed as active; x = not tested or not shown. Sampled rows, rich in hits. Any-hit rate of the full collection: about 3.5%.

SMILES	GPR151 activ	TEAD-YAP inh	FBW7 activator	MITF inh	GPR151 conf act	GPR119 ag
CC(=O)N1CCSc2cc(S(=O)(=O)NC3CCCCC3)ccc21	6.1*	14.1	0.2	-16.0	0.9	2.0
CCC(C)NC(=O)C(=O)NCc1cccnc1 (stereo not given)	0.2	9.4	-0.2	3.3	x	x
Cc1nn(Cc2ccc(F)cc2)c(C)c1N	14.6*	-6.8	-0.2	-6.8	0.8	5.0
Clc1cccc(-n2ncc3c(NC4CC4)ncnc32)c1	-1.4	-31.6	-0.1	-3.2	x	x
CCn1c(SCC(=O)Nc2nc(C)cs2)nc2c(c1=O)SCC2	6.3*	11.4	-0.1	-4.3	-0.1	1.1
Cc1cc(/C=C(\C#N)c2nc3ccccc3[nH]2)c(C)n1C1CC1	2.1	-29.6	0.0	-1.2	x	x
Cc1cccc(-n2cc(-c3ccccc3)nc2SCC(=O)Nc2ccc(Cl)cc2)c1	6.3*	-8.4	-0.1	10.9	0.0	2.5
CCN(CC)C(=O)C1CCCN(c2nc(C)cc(Nc3ccc(Oc4ccccc4)cc3)n2)C1 (stereo not given)	12.1*	13.5	0.0	-2.4	1.0	3.6
CC(=O)c1cc2c(cc1NC(=O)c1cccc(Br)c1)OCCO2	5.6*	12.5	0.1	17.7	-0.1	-1.9
CCOc1ccc(Nc2n[nH]c(=S)n2-c2ccc(OCC)cc2)cc1	6.3*	3.9	-0.1	-0.1	0.8	4.5
COC(=O)C(NC(=O)/C=C\C(=O)O)c1ccccc1 (stereo not given)	0.4	3.0	0.3	20.7	x	x
CC(C)C(NC(=O)c1ccccc1NC(=O)c1ccccc1)C(=O)N1CCCCC1 (stereo not given)	1.2	1.2	0.0	11.4	x	x
COc1ccccc1N1CCN(C2CCCN(C3CCC3)C2)CC1 (stereo not given)	1.2	-1.6	0.0	11.6	x	x
C/C(=N\NC(=O)c1ccc(N2CCCC2=O)cc1)c1ccccn1	9.1*	-1.3	-0.2	-14.1	0.6	9.1
COCCN1CC(CNC(=O)c2cc(COc3ccc(F)cc3Cl)on2)CC1=O (stereo not given)	9.8*	1.8	0.0	6.7	-1.2	-9.5
